High-throughput results from PubChem BioAssay.
Rows were chosen to be rich in hits. Some 3.7% of all compounds tested hit in one or more screens of this group.
A549 tox = counter-screen for Nrf2 inhibitors: cytotoxicity in A549 cells. A549 ARE-Fluc cells, CellTiter-Fluor viability, 18-24 h. Potency, µM (titrated, usually from 46 µM), without a hit: at the highest dose activity change, negative = cytotoxicity, most hits filed as inhibitors. 390,000 tested, 0.16% active. AID 504648; further: on the % scale 0 is the no-effect control and ±100 the full control effect
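A549 ARE-Fluc cells in 5% FBS OPTI-MEM, 5000 cells/well, rested 2 h then exposed to compounds in concentration-response for 18-24 h at 37 °C. Viability by CellTiter-Fluor fluorescence (Ex 405/Em 525) after 30 min; luciferase luminescence (BugLite, 15 min, RT) read afterwards.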
Nrf2 ARE act = Nrf2 pathway activation | AREc32 ARE-luciferase reporter (MCF7-derived line), luminescence, 24 h | Potency, µM (top dose mostly 46.1 µM), without a hit: at the top dose activation, hits mostly activators | 410,000 tested, 0.31% active; further: % of control where 0% means no effect; nearly all actives have a fitted effect of over 65% in size
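Nrf2 activation is followed as ARE-luciferase induction in the AREc32 line after one day of compound treatment; luminescence is read with Steady-Glo.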
Nrf2 inh = blocks Nrf2 signaling | A549 ARE-Fluc reporter, luciferase luminescence, 18-24 h | Potency, µM (doses to about 46 µM), without a hit: at the highest dose activity change, negative = inhibition, actives largely listed as inhibitors | 360,000 tested, 2.1% active; further: on the % scale 0 is the no-effect control and ±100 the full control effect; nearly all actives have a fitted effect of over 60% in size
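Two sequential reads on A549 ARE_Fluc cells exposed to compound for 18-24 h: a CellTiter-Fluor fluorescence read for viability, then a luciferase luminescence read for Nrf2/ARE activity.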
ELG1 DNA repair = inhibitors of ELG1-dependent DNA repair in HEK293T cells; HEK293T ELG1-luciferase reporter, luminescence, 16 h; DNA damage induced by 5-fluorouridine; Potency, µM (series often up to 46.1 µM), for the others: at the top dose activity change, negative = inhibition, most hits filed as inhibitors; 330,000 tested, 2.3% active; AID 504467; further: on the % scale 0 is the no-effect control and ±100 the full control effect; nearly all actives have a fitted effect of over 55% in size
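Quantitative HTS, concentration-response format. 2,000 cells/well co-treated with 5-fluorouridine and compound, 16 hr in 5% CO2 at 37 °C; ONE-Glo luminescence read after 30 min.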
Starred values were filed as active, the others as inactive; ? = inconclusive; nt = no result given; [ ] = another dose, or the depositor's remark. The call rests on the fitted dose curve; in most records, active means well fitted curve in the direction sought with a large enough effect; inconclusive means small, poorly fitted or top-dose-only effect, or another doubt; inactive means no such curve, though single readings can be large; an effect the other way counts as inactive or inconclusive. Potency means the concentration at half of the fitted maximal effect.

SMILES | A549 tox | Nrf2 ARE act | Nrf2 inh | ELG1 DNA repair
Cc1ccc(S(=O)(=O)N2CCN(C(=O)c3cc4c(C)nn(-c5ccccc5)c4s3)CC2)cc1 | 3.0% | 1.7% | nt | 10.3µM*
Cc1c(N=C2C=CC(=O)c3ccccc32)c(=O)n(-c2ccccc2)n1C | ? | -1.5% | ? | 20.6µM*
CO/N=C/NC(=O)N1OC[C@@H]2COc3ccc4ccccc4c3[C@@H]21 | 19.6% | -0.8% | -8.9% | -0.6%
Cc1nc2ccccc2n1Cc1ccc(Cl)cc1 | 8.7% | 4.0% | 18.4µM* | 23.0%
CCCOc1cccc(C(=O)N/N=C/c2ccoc2)c1 | 4.1% | 2.5% | 6.1% | ?
Cc1ccccc1Nc1cc2ccccc2c(=O)[nH]1 | 16.4µM* | -0.7% | ? | 11.5%
O=C(Nc1ccccc1N1CCOCC1)c1ccccc1NS(=O)(=O)c1ccc(F)cc1 | 3.0% | 0.2% | 3.9% | -6.4%
COc1ccc(-c2nc(S(=O)(=O)c3ccccc3)c(N3CCN(C)CC3)o2)cc1 | nt | 3.6% | nt | nt
CN(C)C(=O)c1cc(C(=O)c2ccc(F)cc2C(F)(F)F)c[nH]1 | -0.7% | 1.9% | -29.7% | 8.2µM*
CC1CCN(C(=O)C2CCCN(c3ncnc4c3nc3n4CCCCC3)C2)CC1 (stereo not drawn) | -13.5% | 0.6% | -12.1% | -21.1%
COc1ccccc1CNC(=S)NC1CCCCC1 | ? | 3.0% | 14.6µM* | -14.3%
COc1ccc(C)cc1S(=O)(=O)N(C)CC(=O)Nc1ccc2c(c1)OCO2 | 2.9% | -0.1% | 10.8% | -12.1%
CN(CC(=O)Nc1ccc(F)c(Cl)c1)S(=O)(=O)c1cccc2nsnc12 | -14.4% | -0.5% | 25.9µM* | -22.0%
O=C(NNc1ccc(C(F)(F)F)cc1[N+](=O)[O-])c1ccc(NS(=O)(=O)c2ccc(F)cc2)cc1 | ? | 0.5% | ? | 20.6µM*
C[C@H](CO)N1C[C@H](C)[C@@H](CN(C)Cc2ccccn2)Oc2ncc(-c3ccccc3)cc2C1=O | nt | -0.5% | nt | nt
CC(=O)N1CCN(c2ccnc3cc(Cl)ccc23)CC1 | 2.4% | 0.3% | ? | ?
Cc1ccc(-n2ncc3c(N4CCN(Cc5ccccc5)CC4)ncnc32)cc1C | -3.1% | 0.3% | nt | nt
COc1ccc(-c2oc(=O)c3cc(OC)c(OC)cc3c2C#CCCO)cc1 | ? | 10.4% | -14.9% | 16.4µM*
CCOC(=O)c1cnc2c(C)cccc2c1NCCc1ccc(OC)c(OC)c1 | -25.0% | 1.2% | -22.4% | 23.1µM*
CCOC(=O)c1cc2c(=O)n3ccccc3nc2n(CCOC)c1=NC(=O)c1c(-c2ccccc2Cl)noc1C | 1.8% | -0.5% | 2.2%[9.27 µM] | nt
CC(C)N(Cc1ccccc1)C(=O)c1nc(-c2ccc(Cl)cc2)n2c1CCCCC2 | -12.5% | 0.8% | 20.6µM* | nt
COC(=O)c1c(C)[nH]c(C(=O)/C=C/c2ccc(C)cc2)c1C | 8.2% | 2.7% | 2.59µM* | ?
CCOC(=O)c1c(NC(=O)c2cccs2)sc2c1CC(C)(C)OC2 | 8.6% | 4.7% | nt | 9.2µM*
COc1cc(C(=O)c2ccccc2C(=O)O)c(OC)c2c1CCCC2 | -2.5% | -0.9% | -8.4% | nt
FC(F)(F)c1ccccc1NC(=S)N1CCc2ccccc2C1 | 0.4% | 0.4% | ? | 14.6µM*
SMILES | A549 tox | Nrf2 ARE act | Nrf2 inh | ELG1 DNA repair
CCc1cc2c(NCc3ccco3)ncnc2s1 | 7.2% | 3.55µM* | ? | -0.6%
COc1ccccc1/C=N/OCc1cc(C(C)=O)ccc1OC | 3.9% | -0.5% | ? | -16.5%
O=C1NC[C@H](c2ccccc2)OC(=O)[C@@H](Cc2ccc(F)cc2)CC/C=C/C[C@@H]1CC(=O)N(CCO)Cc1ccccc1 | nt | -0.2% | ? | 23.1µM*
CC1CN(S(=O)(=O)c2ccc(C(=O)Nc3nncs3)cc2)CC(C)O1 (stereo not drawn) | -0.1% | -0.6% | -11.4% | 8.4%
CSc1cccc(NS(=O)(=O)c2ccc3c(c2)CCN3C(C)=O)c1 | -10.8% | 0.0% | ? | ?
COc1ccc(S(=O)(=O)N(CCc2ccccc2)CC(=O)N/N=C/c2ccc3c(c2)OCO3)cc1 | -4.2% | 0.1% | -5.7% | 16.4µM*
N#C[C@H]1C2OC2c2ccccc2N1C(=O)c1ccccc1 (stereo partly drawn) | -5.1% | 0.7% | 0.7% | nt
COc1cc(C(=O)NCCNc2nc3ccc(C)cc3cc2C#N)cc(OC)c1OC | 19.7% | 7.7% | -22.8% | 14.6µM*
